# How the values were obtained:
# Assay in all cases: DAPPL (digital affinity profiling via proximity ligation, sequencing); 10 mM Tris-HCl pH 7.5, 50 mM NaCl, 1 mM DTT, 4% glycerol, room temperature, 30 min; GST-TFs on glutathione beads, 16-mer random dsDNA library, 0.1% formaldehyde crosslink after washing; high values mean tight binding
# FEV = molecular target: T1, FEV (Homo sapiens, UniProt Q99581 1-238); settings: protein: recombinant; tags: N-terminal GST; dsDNA, one strand shown
# T1 sequence: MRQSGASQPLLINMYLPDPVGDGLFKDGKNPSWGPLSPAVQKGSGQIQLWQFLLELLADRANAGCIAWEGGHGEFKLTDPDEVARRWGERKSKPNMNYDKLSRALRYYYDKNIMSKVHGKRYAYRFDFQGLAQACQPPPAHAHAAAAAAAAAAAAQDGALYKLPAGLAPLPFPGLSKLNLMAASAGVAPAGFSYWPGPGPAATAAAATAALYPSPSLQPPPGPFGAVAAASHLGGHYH
# Outline: (§1)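 Yeast served to express human transcription factors as GST fusions, which were then captured on glutathione beads and labelled with DNA barcodes. Pooled with a tag-only sample, they were incubated with 200 nmole of a 16-mer random double-stranded DNA library for 30 min at room temperature in Tris/NaCl/DTT/glycerol buffer, washed, crosslinked with 0.1% formaldehyde, ligated by proximity, amplified by PCR and sequenced. Dividing each hexamer's read frequency for a factor by its frequency for the tag-only sample gives the binding signal.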
# ETV5 = ETV5 (Homo sapiens, UniProt P41161 1-510); settings: protein: recombinant; tags: N-terminal GST; dsDNA, one strand shown
# Sequence of ETV5 (P41161 whole entry): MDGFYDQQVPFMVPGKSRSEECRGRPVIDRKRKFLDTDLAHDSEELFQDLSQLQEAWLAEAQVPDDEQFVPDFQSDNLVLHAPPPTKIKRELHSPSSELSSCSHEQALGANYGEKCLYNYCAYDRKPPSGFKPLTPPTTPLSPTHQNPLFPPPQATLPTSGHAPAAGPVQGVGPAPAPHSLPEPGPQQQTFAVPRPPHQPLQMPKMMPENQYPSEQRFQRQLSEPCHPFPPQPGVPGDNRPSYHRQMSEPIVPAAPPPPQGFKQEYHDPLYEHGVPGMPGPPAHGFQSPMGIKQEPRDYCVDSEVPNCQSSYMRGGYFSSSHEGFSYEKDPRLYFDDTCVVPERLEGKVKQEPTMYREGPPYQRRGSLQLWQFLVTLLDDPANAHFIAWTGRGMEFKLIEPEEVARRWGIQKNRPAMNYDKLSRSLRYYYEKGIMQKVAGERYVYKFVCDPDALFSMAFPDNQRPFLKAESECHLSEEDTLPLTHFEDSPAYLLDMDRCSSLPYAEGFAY
# Outline: as §1
# HSF1 = HSF1 (Homo sapiens, UniProt Q00613 1-529); settings: protein: recombinant; tags: N-terminal GST; chain copies: 3; dsDNA, one strand shown
# Sequence of HSF1 (Q00613 whole entry): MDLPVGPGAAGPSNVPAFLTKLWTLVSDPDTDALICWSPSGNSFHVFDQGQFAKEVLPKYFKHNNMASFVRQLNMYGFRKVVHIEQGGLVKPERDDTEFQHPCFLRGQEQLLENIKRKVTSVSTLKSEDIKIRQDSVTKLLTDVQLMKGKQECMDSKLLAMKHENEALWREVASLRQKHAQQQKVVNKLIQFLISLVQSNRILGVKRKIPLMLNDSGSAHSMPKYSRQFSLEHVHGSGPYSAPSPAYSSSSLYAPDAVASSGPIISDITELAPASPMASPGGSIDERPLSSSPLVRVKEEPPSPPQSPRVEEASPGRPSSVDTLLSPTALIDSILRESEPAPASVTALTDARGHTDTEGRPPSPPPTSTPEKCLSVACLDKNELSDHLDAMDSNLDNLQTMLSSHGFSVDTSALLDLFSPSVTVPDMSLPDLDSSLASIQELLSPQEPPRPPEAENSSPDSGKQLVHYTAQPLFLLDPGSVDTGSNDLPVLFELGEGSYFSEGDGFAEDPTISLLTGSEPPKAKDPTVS
# Outline: as §1
# SPIC = molecular target: T2, SPIC (Homo sapiens, UniProt Q8N5J4 1-248); settings: protein: recombinant; tags: N-terminal GST; dsDNA, one strand shown
# T2 sequence: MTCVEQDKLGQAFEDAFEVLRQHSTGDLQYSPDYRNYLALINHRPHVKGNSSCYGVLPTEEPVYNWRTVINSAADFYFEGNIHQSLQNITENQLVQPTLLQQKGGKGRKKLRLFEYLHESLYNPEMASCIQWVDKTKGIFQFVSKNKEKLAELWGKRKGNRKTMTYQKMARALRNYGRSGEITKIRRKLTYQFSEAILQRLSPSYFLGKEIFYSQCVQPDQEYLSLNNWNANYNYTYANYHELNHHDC
# Outline: as §1
# ELF4 = ELF4 (Homo sapiens, UniProt Q99607 1-663); settings: protein: recombinant; tags: N-terminal GST; dsDNA, one strand shown
# Sequence of ELF4 (Q99607 whole entry): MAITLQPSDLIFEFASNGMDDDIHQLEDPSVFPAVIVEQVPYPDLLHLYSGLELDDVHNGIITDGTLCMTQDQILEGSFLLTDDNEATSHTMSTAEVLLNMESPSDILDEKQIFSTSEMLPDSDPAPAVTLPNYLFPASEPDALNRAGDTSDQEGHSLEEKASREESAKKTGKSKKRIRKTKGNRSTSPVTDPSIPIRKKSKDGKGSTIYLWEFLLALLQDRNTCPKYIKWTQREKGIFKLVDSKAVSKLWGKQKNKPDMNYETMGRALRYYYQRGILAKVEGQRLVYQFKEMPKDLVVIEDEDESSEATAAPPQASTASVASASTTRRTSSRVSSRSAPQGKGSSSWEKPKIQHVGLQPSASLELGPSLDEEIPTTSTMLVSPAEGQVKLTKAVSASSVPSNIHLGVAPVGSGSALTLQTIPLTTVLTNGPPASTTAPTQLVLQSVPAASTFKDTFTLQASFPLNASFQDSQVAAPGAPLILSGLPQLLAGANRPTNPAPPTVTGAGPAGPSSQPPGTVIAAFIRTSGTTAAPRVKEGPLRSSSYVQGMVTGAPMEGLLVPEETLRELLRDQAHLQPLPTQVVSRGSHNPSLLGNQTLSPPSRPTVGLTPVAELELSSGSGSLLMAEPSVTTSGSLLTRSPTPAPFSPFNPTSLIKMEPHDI
# Outline: as §1
# ELK4 = molecular target: T3, ELK4 (Homo sapiens, UniProt P28324-2 1-405); settings: protein: recombinant; tags: N-terminal GST; dsDNA, one strand shown
# T3 sequence: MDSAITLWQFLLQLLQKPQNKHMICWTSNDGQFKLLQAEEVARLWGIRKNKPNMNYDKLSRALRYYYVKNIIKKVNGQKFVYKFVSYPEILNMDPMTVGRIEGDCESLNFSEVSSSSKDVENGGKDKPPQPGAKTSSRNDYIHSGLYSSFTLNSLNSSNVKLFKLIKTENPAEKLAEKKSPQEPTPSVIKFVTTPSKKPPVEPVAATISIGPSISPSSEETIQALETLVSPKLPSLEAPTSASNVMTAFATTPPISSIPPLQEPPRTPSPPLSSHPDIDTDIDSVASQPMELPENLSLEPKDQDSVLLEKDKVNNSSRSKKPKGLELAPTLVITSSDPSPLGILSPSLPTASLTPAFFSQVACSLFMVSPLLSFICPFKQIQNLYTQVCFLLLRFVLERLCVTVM
# Outline: as §1
# ETV2 = molecular target: T4, ETV2 (Homo sapiens, UniProt O00321 1-342); settings: protein: recombinant; tags: N-terminal GST; dsDNA, one strand shown
# T4 sequence: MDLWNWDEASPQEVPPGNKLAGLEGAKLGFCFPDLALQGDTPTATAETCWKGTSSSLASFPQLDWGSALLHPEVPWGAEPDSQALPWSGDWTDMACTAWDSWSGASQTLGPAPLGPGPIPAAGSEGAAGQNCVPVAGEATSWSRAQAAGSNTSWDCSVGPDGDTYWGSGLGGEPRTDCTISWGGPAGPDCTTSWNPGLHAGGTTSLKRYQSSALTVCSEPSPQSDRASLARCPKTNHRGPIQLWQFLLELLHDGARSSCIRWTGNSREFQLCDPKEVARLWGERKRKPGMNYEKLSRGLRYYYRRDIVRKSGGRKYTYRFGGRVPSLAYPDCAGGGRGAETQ
# Outline: as §1
# ELF3 = molecular target: T5, ELF3 (Homo sapiens, UniProt P78545 1-371); settings: protein: recombinant; tags: N-terminal GST; dsDNA, one strand shown
# T5 sequence: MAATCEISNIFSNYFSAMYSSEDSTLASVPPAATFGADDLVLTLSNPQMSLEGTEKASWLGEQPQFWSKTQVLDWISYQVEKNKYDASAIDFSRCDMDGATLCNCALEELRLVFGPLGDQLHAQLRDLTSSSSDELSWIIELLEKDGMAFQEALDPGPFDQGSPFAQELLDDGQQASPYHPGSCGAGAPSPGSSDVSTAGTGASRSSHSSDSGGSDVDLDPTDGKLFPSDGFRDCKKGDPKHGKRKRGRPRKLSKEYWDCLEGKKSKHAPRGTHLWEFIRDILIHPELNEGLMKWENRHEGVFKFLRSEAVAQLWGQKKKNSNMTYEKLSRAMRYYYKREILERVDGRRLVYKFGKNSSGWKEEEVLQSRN
# Outline: as §1
# CRX = CRX (Homo sapiens, UniProt O43186 1-299); settings: protein: recombinant; tags: N-terminal GST; dsDNA, one strand shown
# Sequence of CRX (O43186 whole entry): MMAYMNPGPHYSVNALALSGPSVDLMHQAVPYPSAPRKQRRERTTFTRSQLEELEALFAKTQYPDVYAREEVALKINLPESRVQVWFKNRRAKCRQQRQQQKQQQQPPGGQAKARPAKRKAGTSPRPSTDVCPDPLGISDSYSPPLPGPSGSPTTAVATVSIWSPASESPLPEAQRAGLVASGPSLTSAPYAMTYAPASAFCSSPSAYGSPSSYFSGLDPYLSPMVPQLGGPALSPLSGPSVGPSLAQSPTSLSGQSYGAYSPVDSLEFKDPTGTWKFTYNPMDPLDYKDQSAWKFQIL
# Outline: as §1
# ETV1 = ETV1 (Homo sapiens, UniProt P50549 1-477); settings: protein: recombinant; tags: N-terminal GST; dsDNA, one strand shown
# Sequence of ETV1 (P50549 whole entry): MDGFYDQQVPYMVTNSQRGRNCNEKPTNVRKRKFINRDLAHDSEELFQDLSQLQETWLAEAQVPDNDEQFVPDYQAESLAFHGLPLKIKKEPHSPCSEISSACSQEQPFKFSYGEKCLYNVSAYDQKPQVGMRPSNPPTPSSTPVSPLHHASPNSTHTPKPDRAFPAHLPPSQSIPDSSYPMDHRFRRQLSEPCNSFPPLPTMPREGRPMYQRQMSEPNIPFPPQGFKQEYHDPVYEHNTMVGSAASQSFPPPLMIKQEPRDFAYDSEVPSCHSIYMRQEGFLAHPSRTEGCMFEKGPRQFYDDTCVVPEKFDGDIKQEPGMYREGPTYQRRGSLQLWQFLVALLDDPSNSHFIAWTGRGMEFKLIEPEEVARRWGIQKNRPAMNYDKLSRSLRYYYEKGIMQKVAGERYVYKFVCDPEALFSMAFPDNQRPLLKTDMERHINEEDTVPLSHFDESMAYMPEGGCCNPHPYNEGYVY
# Outline: as §1
# ERF = molecular target: T6, ERF (Homo sapiens, UniProt P50548 1-548); settings: protein: recombinant; tags: N-terminal GST; dsDNA, one strand shown
# T6 sequence: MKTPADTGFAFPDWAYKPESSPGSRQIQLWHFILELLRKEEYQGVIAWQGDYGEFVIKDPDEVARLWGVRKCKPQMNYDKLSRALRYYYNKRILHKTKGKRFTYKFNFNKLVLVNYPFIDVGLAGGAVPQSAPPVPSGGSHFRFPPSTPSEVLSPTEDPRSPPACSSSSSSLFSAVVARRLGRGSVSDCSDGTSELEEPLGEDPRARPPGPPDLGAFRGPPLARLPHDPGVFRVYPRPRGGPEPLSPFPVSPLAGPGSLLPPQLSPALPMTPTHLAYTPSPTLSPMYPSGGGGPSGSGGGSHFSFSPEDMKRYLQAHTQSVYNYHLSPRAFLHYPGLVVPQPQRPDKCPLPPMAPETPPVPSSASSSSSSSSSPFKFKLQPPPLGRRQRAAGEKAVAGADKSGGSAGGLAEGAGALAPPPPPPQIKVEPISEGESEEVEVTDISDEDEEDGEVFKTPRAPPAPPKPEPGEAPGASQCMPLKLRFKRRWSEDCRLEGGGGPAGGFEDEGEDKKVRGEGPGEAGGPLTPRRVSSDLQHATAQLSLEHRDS
# Outline: as §1
# ETV3L = molecular target: T7, ETV3L (Homo sapiens, UniProt Q6ZN32 1-361); settings: protein: recombinant; tags: N-terminal GST; dsDNA, one strand shown
# T7 sequence: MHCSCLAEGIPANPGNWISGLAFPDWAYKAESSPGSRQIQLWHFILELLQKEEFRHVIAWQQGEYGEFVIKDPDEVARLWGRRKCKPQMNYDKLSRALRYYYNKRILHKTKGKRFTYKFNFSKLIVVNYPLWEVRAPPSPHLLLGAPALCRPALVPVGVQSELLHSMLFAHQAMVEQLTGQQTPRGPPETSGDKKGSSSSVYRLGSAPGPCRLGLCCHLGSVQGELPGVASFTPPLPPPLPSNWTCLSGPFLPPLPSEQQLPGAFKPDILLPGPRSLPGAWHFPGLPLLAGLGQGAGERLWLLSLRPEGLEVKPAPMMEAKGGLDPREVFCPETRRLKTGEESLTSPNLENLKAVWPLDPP
# Outline: as §1
# ETS2 = molecular target: T8, ETS2 (Homo sapiens, UniProt P15036 1-469); settings: protein: recombinant; tags: N-terminal GST; dsDNA, one strand shown
# T8 sequence: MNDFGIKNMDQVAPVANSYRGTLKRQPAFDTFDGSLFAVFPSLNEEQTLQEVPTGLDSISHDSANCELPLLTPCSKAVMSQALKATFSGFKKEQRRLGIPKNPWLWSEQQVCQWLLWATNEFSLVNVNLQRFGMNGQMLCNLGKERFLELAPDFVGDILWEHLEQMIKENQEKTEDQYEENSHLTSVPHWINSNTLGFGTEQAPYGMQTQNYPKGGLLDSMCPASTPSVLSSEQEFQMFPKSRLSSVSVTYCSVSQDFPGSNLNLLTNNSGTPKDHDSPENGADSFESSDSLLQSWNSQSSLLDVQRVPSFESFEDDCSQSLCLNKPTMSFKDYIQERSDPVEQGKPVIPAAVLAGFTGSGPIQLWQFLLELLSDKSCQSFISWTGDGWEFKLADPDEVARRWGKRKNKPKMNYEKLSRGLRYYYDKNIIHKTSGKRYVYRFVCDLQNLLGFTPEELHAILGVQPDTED
# Outline: as §1
# SPDEF = molecular target: T9, SPDEF (Homo sapiens, UniProt O95238 1-335); settings: protein: recombinant; tags: N-terminal GST; dsDNA, one strand shown
# T9 sequence: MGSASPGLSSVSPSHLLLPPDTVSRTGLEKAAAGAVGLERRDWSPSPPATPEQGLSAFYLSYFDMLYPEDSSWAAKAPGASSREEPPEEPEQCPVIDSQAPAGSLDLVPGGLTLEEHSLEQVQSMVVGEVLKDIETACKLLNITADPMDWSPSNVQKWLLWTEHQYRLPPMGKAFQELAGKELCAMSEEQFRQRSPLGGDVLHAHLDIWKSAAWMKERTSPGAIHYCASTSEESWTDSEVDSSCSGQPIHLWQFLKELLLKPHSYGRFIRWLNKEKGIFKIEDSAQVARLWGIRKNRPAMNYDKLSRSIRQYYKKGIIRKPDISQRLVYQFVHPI
# Outline: as §1
# ETV7 = molecular target: T10, ETV7 (Homo sapiens, UniProt Q9Y603 1-341); settings: protein: recombinant; tags: N-terminal GST; dsDNA, one strand shown
# T10 sequence: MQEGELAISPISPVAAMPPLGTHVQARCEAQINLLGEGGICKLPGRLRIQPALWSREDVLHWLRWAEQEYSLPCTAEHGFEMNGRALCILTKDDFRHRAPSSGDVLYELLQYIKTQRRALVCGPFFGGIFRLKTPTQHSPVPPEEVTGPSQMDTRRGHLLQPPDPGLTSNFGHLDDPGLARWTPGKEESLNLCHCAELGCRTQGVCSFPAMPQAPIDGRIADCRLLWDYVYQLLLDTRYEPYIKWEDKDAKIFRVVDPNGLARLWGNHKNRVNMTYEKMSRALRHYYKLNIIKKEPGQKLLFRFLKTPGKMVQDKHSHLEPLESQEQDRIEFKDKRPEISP
# Outline: as §1
# ELF5 = molecular target: T11, ELF5 (Homo sapiens, UniProt Q9UKW6-2 1-255); settings: protein: recombinant; tags: N-terminal GST; dsDNA, one strand shown
# T11 sequence: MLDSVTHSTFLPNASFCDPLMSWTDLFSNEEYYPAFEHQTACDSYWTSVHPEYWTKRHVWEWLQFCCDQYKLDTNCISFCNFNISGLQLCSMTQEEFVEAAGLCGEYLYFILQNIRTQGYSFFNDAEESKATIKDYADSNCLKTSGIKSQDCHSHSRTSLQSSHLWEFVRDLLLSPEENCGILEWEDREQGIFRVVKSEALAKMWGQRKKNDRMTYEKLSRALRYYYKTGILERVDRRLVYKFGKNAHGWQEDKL
# Outline: as §1
# ETV3 = molecular target: T12, ETV3 (Homo sapiens, UniProt P41162-2 1-143); settings: protein: recombinant; tags: N-terminal GST; dsDNA, one strand shown
# T12 sequence: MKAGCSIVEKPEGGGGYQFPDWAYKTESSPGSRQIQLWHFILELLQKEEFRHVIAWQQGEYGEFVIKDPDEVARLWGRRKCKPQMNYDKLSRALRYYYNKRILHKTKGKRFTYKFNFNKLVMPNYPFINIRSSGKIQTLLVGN
# Outline: as §1
# ETV6 = ETV6 (Homo sapiens, UniProt P41212 1-452); settings: protein: recombinant; tags: N-terminal GST; dsDNA, one strand shown
# Sequence of ETV6 (P41212 whole entry): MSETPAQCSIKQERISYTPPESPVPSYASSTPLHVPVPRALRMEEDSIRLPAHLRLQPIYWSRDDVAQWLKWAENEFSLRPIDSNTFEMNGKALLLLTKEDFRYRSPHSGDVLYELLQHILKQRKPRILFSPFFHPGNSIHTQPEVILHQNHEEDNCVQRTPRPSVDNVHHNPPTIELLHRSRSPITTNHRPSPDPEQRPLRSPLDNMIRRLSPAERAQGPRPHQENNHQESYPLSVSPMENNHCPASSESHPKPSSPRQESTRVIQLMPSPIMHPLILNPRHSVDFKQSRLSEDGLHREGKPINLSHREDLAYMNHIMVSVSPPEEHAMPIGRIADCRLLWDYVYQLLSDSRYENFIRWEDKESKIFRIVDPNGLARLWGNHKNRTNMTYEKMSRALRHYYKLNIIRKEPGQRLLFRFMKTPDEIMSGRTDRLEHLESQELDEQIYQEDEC
# Outline: as §1
sequence,measurement,setting,value
AATATT,binding signal,FEV,"1.3 fold enrichment (6-mer frequency, TF over GST control)"
same,binding signal,ETV5,"1.4 fold enrichment (6-mer frequency, TF over GST control)"
same,binding signal,HSF1,"1.93 fold enrichment (6-mer frequency, TF over GST control)"
same,binding signal,SPIC,"1.45 fold enrichment (6-mer frequency, TF over GST control)"
same,binding signal,ELF4,"1.38 fold enrichment (6-mer frequency, TF over GST control)"
same,binding signal,ELK4,"1.35 fold enrichment (6-mer frequency, TF over GST control)"
same,binding signal,ETV2,"1.23 fold enrichment (6-mer frequency, TF over GST control)"
same,binding signal,ELF3,"1.36 fold enrichment (6-mer frequency, TF over GST control)"
same,binding signal,CRX,"1.61 fold enrichment (6-mer frequency, TF over GST control)"
same,binding signal,ETV1,"1.36 fold enrichment (6-mer frequency, TF over GST control)"
same,binding signal,ERF,"1.22 fold enrichment (6-mer frequency, TF over GST control)"
same,binding signal,ETV3L,"1.36 fold enrichment (6-mer frequency, TF over GST control)"
same,binding signal,ETS2,"1.34 fold enrichment (6-mer frequency, TF over GST control)"
same,binding signal,SPDEF,"1.25 fold enrichment (6-mer frequency, TF over GST control)"
same,binding signal,ETV7,"1.43 fold enrichment (6-mer frequency, TF over GST control)"
same,binding signal,ELF5,"1.38 fold enrichment (6-mer frequency, TF over GST control)"
same,binding signal,ETV3,"1.37 fold enrichment (6-mer frequency, TF over GST control)"
same,binding signal,ETV6,"1.46 fold enrichment (6-mer frequency, TF over GST control)"

# — PMC7862700, “An all-to-all approach to the identification of sequence-specific readers for epigenetic DNA modifications on cytosine”
